Structures are written as SMILES. This is part of a sample that, as a whole, favours compounds with a hit. Of some 83,000 tested, about 20% had one in any assay.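 For each line, cells grew in 96-well plates with the test compound present at a single concentration for 48 hours.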 A number with no mark means an inactive call. Calls of active or inactive are those of the source. Rule for the calls: active = growth percent below 10; inactive = the rest.

In the first assay the test system is HCT-15 colon. As to the kind of experiment: NCI-60 one-dose screen, 48 h (100 = growth as untreated, 0 = no growth, -100 = all killed). The following applies: 10 µM unless noted.
With `COC(=O)CCc1c[nH]c2ccc(N(CCCl)CCCl)cc12`, the growth is 64.9%.
Same read-out and setting: with `Nc1c(F)cc(-c2nc3cc(F)ccc3[se]2)cc1F` the figure was 22%.
In the case of `COC(=O)[C@@]1(C)CC[C@]2(C)CC[C@]3(C)C4=CC=C5C(=CC(=O)C(O)=C5C)[C@]4(C)CC[C@@]3(C)[C@@H]2C1`, the growth was -83.7% (active).
Take `COC(=O)[C@@H](C)C[C@H](Cc1ccccc1)NC(=O)c1nc([C@@H](C[C@H](C(C)C)N(C)C(=O)[C@@H](NC(=O)[C@H]2CCCCN2C)C(C)C)OC(C)=O)sc1C`: the growth was 12.9%.
The same measure, in the same setting: with `CC(=O)O[C@H](C[C@H](C(C)C)N(C)C(=O)[C@@H](NC(=O)[C@H]1CCCN1C)C(C)C)c1nc(C(=O)N[C@@H](Cc2ccccc2)C[C@H](C)C(=O)O)c(C)s1` the figure was 17.7%; with `CCOC(=O)[C@@H](C)C[C@H](Cc1ccccc1)NC(=O)c1csc([C@@H](C[C@H](C(C)C)N(C)C(=O)[C@H](CCC(C)C)NC(=O)[C@H]2CCCCN2C)OC(C)=O)n1`, 15.2%.
On to `COC(=O)C12CC(NC(=O)c3csc([C@@H](C[C@H](C(C)C)N(C)C(=O)[C@@H](NC(=O)[C@H]4CCCCN4C)C(C)C)OC(C)=O)n3)(C1)C2`, for which the growth is 5.8% (active).
Same read-out and setting: the figure for `Clc1ccc2nnnn2n1` is 24.7%; for `CC[C@H](C)[C@H](NC(=O)[C@H]1CCCCN1C)C(=O)N(C)[C@H](C[C@@H](O)c1nc(C(=O)N[C@@H](Cc2ccccc2)C[C@H](C)C(=O)O)cs1)C(C)C` it is 96.5%.
Turning to `N#C[S-].[Au+].c1ccc(CN2[CH-]N(Cc3ccccc3)C(c3ccccc3)=C2c2ccccc2)cc1`, the growth is 13.8%.
The same measure, in the same setting: with `CCCCCCCCCCCCNC(c1ccccc1)C(O)c1ccccc1` (stereo not drawn) the figure was 66.6%.

A further assay relates to HT29 colon. The description is as above. The following applies: 10 µM unless noted.
In the case of `COC(=O)[C@@H](C)C[C@H](Cc1ccccc1)NC(=O)c1nc([C@@H](C[C@H](C(C)C)N(C)C(=O)[C@@H](NC(=O)[C@H]2CCCN2C)C(C)C)OC(C)=O)sc1C`, the growth was 2.1% (active).
On to `CCCCCSC1C2C(=O)C(Br)=CC13CCNc1c(O)c4c5c(c13)=[N+]2CCC=5C=N4` (stereo not drawn), for which the growth was -31.8% (active).
On the same count and under the same terms, the figure for `CC1=C(CCCOC(=O)CN)C2=C(C)C3(CC3)[C@@](C)(O)C(=O)C2=C1` is 69.9%; for `COC(=O)CC[C@H](Cc1ccccc1)NC(=O)c1csc([C@@H](C[C@H](C(C)C)N(C)C(=O)[C@@H](NC(=O)[C@H]2CCCCN2C)C(C)C)OC(C)=O)n1` it is 5.29% (active).
For the molecule `COC(=O)CC12CC(NC(=O)c3csc([C@@H](C[C@H](C(C)C)N(C)C(=O)[C@@H](NC(=O)[C@H]4CCCCN4C)C(C)C)OC(C)=O)n3)(C1)C2`, the growth was 5.49% (active).
Regarding `O=C1CNC(c2ccccc2)c2cc(Cl)ccc2N1` (stereo not drawn), the growth is 80.4%.
In the case of `CC1(C)N=C(N)N=C(N)N1c1cccc(CCCCc2ccc(Cl)c(S(=O)(=O)F)c2)c1`, the growth was 12.5%.
Turning to `CC(=O)O[C@H](C[C@H](C(C)C)N(C)C(=O)[C@@H](NC(=O)[C@H]1CCCCN1C)C(C)C)c1nc(C(=O)N[C@@H](Cc2ccccc2)C[C@H](C)C(=O)O)c(C(C)C)s1`, the growth was 2.43% (active).
Consider `COC(=O)[C@@H](C)C[C@H](Cc1ccccc1)NC(=O)c1csc(CC[C@H](C(C)C)N(C)C(=O)[C@@H](NC(=O)[C@H]2CCCCN2C)C(C)C)n1`, for which the growth was 3.34% (active).
Same read-out and setting: the figure for `CCOP(=O)(NC[C@H]1O[C@](O)(CO)[C@@H](O)[C@@H]1O)OCC` is 96.2%; for `COc1cc([C@@H]2c3cc4c(cc3[C@H](OC(C)=O)[C@H]3COC(=O)[C@H]23)OCO4)cc(OC)c1OC` it is 5.66% (active); for `COC(=O)[C@@H](C)C[C@H](Cc1cn(C)c2ccccc12)NC(=O)c1csc([C@@H](C[C@H](C(C)C)N(C)C(=O)[C@@H](NC(=O)[C@H]2CCCCN2C)C(C)C)OC(C)=O)n1` it is 3.4% (active).
On the same count and under the same terms, the figure for `CCOC(=O)[C@@H](C)C[C@H](Cc1ccccc1)NC(=O)c1csc([C@@H](C[C@H](C(C)C)N(C)C(=O)[C@@H](NC(=O)[C@H]2CCCCN2C)C(C)(C)C)OC(C)=O)n1` is 0.339% (active).
Still for that read-out and setting: with `CC1=C(CCCNS(C)(=O)=O)C2=C(C)C3(CC3)[C@@](C)(O)C(=O)C2=C1` the figure was -2.04% (active).
On to `COC(=O)[C@@H](C)C[C@H](Cc1ccccc1)NC(=O)c1cccc([C@@H](C[C@H](C(C)C)N(C)C(=O)[C@@H](NC(=O)[C@H]2CCCCN2C)C(C)C)OC(C)=O)n1`, for which the growth is 6.05% (active).
Turning to `CNC(=O)Oc1ccc(C(C)(C)C)cc1OC(=O)NC`, the growth is 88.8%.
Consider `CC1(C)C(C(=O)c2cn(CCCCF)c3ccccc23)C1(C)C`, for which the growth is 48.8%.
Take `CC(=O)O[C@H](C[C@H](C(C)C)N(C)C(=O)[C@@H](NC(=O)[C@H]1CCCCN1C)C(C)C)c1nc(C(=O)NC2CCC(C(=O)O)CC2)cs1` (stereo partly drawn): the growth was 17.7%.
On to `CCCC[C@H](NC(=O)[C@H]1CCCN1C)C(=O)N(C)[C@H](C[C@@H](OC(C)=O)c1nc(C(=O)N[C@@H](Cc2ccccc2)C[C@H](C)C(=O)OCC)cs1)C(C)C`, for which the growth is 1.99% (active).
Turning to `CCOC(=O)[C@@H](C)C[C@H](Cc1ccccc1)NC(=O)c1csc([C@@H](C[C@H](C(C)C)N(C)C(=O)CNC(=O)[C@H]2CCCCN2C)OC(C)=O)n1`, the growth was 4.5% (active).
On the same count and under the same terms, the figure for `COc1ccc([As]=[As]c2ccc(OC)c(NCS(=O)(=O)O)c2)cc1NCS(=O)(=O)O` (stereo not drawn) is 39.8%; for `CC1=C(CCCOC(=O)[C@H](N)CC(C)C)C2=C(C)C3(CC3)[C@@](C)(O)C(=O)C2=C1` it is 12.6%.
Consider `O=[N+]([O-])c1cc(I)cc([N+](=O)[O-])c1`, for which the growth is 109%.
The same measure, in the same setting: with `CC(=O)OC[C@]1(C)C=C2C(=O)[C@](C)(O)C3(CC3)C(C)=C2[C@H]1OC(=O)N(C)CCN(C)C(=O)OC(C)(C)C` the figure was 0.176% (active).
The same measure, in the same setting: the figure for `CC[C@H](C)[C@H](NC(=O)[C@H]1CCCCN1C)C(=O)N(C)[C@H](CCc1nc(C(=O)N[C@@H](Cc2ccccc2)C[C@H](C)C(=O)OC)cs1)C(C)C` is -3.3% (active); for `COc1ccc(Nc2ccc([N+](=O)[O-])cc2[N+](=O)[O-])cc1CN(CCCl)CCCl` it is 13.2%; for `COC(=O)CCc1c[nH]c2ccc(N(CCCl)CCCl)cc12` it is 59.3%.
Regarding `Nc1c(F)cc(-c2nc3cc(F)ccc3[se]2)cc1F`, the growth was 46.4%.
`COC(=O)[C@@]1(C)CC[C@]2(C)CC[C@]3(C)C4=CC=C5C(=CC(=O)C(O)=C5C)[C@]4(C)CC[C@@]3(C)[C@@H]2C1`: the growth was -74.1% (active).
Still for that read-out and setting: the figure for `COC(=O)[C@@H](C)C[C@H](Cc1ccccc1)NC(=O)c1nc([C@@H](C[C@H](C(C)C)N(C)C(=O)[C@@H](NC(=O)[C@H]2CCCCN2C)C(C)C)OC(C)=O)sc1C` is 4.71% (active); for `CC(=O)O[C@H](C[C@H](C(C)C)N(C)C(=O)[C@@H](NC(=O)[C@H]1CCCN1C)C(C)C)c1nc(C(=O)N[C@@H](Cc2ccccc2)C[C@H](C)C(=O)O)c(C)s1` it is 2.64% (active).
Still for that read-out and setting: with `CCOC(=O)[C@@H](C)C[C@H](Cc1ccccc1)NC(=O)c1csc([C@@H](C[C@H](C(C)C)N(C)C(=O)[C@H](CCC(C)C)NC(=O)[C@H]2CCCCN2C)OC(C)=O)n1` the figure was -14.9% (active).
The same measure, in the same setting: the figure for `COC(=O)C12CC(NC(=O)c3csc([C@@H](C[C@H](C(C)C)N(C)C(=O)[C@@H](NC(=O)[C@H]4CCCCN4C)C(C)C)OC(C)=O)n3)(C1)C2` is 2.39% (active).
Take `Clc1ccc2nnnn2n1`: the growth was 12.9%.
The same measure, in the same setting: the figure for `CC[C@H](C)[C@H](NC(=O)[C@H]1CCCCN1C)C(=O)N(C)[C@H](C[C@@H](O)c1nc(C(=O)N[C@@H](Cc2ccccc2)C[C@H](C)C(=O)O)cs1)C(C)C` is 83.1%.
The same measure, in the same setting: with `N#C[S-].[Au+].c1ccc(CN2[CH-]N(Cc3ccccc3)C(c3ccccc3)=C2c2ccccc2)cc1` the figure was 7.04% (active); with `CCCCCCCCCCCCNC(c1ccccc1)C(O)c1ccccc1` (stereo not drawn), 52%.

The values are drawn from PubChem BioAssay (NCI).
